GAA glycogen: inhibitors or activators of human alpha-glucosidase glycogen cleavage; P10253; recombinant GAA, glycogen substrate, Amplex Red glucose oxidase fluorescence; Potency, µM (series often up to 76.4 µM), most hits filed as inhibitors; 0.38% of 300,000 active;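 note: the screen sought inhibitors and activators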
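Recombinant human alpha-glucosidase (4 nM final) hydrolysed bovine liver glycogen (30 ug) for 40 min at 37 C in pH 5.0 citrate/phosphate with 0.01% Tween-20. Released glucose detected by glucose oxidase/Amplex Red, Ex 573/Em 610 nm. Compounds up to 77 uM; AC50 from Hill fits.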
GAA inhib: inhibitors of human lysosomal alpha-glucosidase. P10253. purified human GAA, 4-MU-alpha-glucoside fluorescence. Potency, µM (highest dose often 76.9 µM), usual class: inhibitors. 0.005% of 200,000 active
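Enzyme (4 nM final) mixed with compound (up to 77 uM), then 4-MU-alpha-D-pyranoside (400 uM final) added; 20 min at room temperature, pH 5.0. Reaction stopped at pH 10, fluorescence read, AC50 derived by Hill fit.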
GALK inhibitor: blocks human galactokinase activity; Purified GALK, Kinase-Glo residual ATP luminescence; Potency, µM (highest dose often 57.5 µM), hits mostly inhibitors; 0.007% of 270,000 active; AID 1868
Target sequence (P51570 whole entry, looked up): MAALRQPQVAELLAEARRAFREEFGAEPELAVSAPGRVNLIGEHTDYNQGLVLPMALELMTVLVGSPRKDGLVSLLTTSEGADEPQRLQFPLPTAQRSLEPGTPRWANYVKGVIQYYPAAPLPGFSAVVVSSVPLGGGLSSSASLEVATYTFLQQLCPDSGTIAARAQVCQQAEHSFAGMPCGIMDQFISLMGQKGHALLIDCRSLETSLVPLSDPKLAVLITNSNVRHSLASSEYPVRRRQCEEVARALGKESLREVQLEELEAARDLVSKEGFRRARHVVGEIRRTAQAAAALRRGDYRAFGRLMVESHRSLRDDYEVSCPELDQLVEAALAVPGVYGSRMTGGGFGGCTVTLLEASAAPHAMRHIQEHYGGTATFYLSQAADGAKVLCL
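ATP-depletion format; final 35 uM ATP, 100 uM D-galactose, 5 nM enzyme; pH 8.0 HEPES/Mg2+ buffer; 60 min RT; luminescence read 10 min after detection reagent.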
PKM2 act: PKM2 (human) enzyme activation | P14618 | purified PKM2, Kinase-Glo ATP luminescence, activation; response scale: 0% is enzyme alone, no compound | Potency, µM (top dose mostly 57.5 µM), hits mostly activators | 0.34% of 260,000 active; note: nearly all actives have a fitted effect of over 55% in size
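Purified hPK-M2 (>95% pure) converted ADP (0.1 mM final) to ATP with 0.5 mM PEP in 50 mM imidazole pH7.2, KCl, MgCl2, Tween 20, BSA; 1 h at room temperature. ATP detected by Kinase-Glo luminescence.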
GAA spleen mod: inhibits or activates alpha-glucosidase in human spleen homogenate; Potency, µM (series often up to 79.9 µM), actives largely listed as inhibitors; P10253; human spleen homogenate, 4-MU-alpha-glucoside fluorescence; AID 2112; 0.006% of 240,000 active
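Human spleen homogenate (1 ug) with 4-methylumbelliferyl-alpha-D-glucopyranoside (1 mM final) in 50 mM citrate/phosphate pH 5.0, 0.01% Tween-20; 40 min at 37 C. Stopped at pH 10; 4-MU fluorescence Ex 365/Em 440 nm; AC50 by Hill fit.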
HeLa tox: HeLa cytotoxicity, CellTiter-Glo readout; shares compounds with PKM2 act; HeLa viability, CellTiter-Glo ATP luminescence, 24 h; 230 tested, under 10 active; activity change, negative = cytotoxicity, % at 57.5 µM
Large screens that a line does not name were inactive (follow-up assays come after a bar, where shown). Compounds with a hit are over-represented: about 0.63% of the library has one in this group of screens. Calls come from the whole dose curve; as a rule, active = well fitted curve in the direction sought with a large enough effect; inconclusive = small, poorly fitted or top-dose-only effect, or another doubt; inactive = no such curve, though single readings can be large; an effect the other way counts as inactive or inconclusive.

Cc1cc2c(s1)c1cnn(Cc3ccccc3Cl)c(=O)c1n2C	none (no result: GAA glycogen, GAA inhib, GALK inhibitor, PKM2 act, GAA spleen mod) | HeLa tox inactive
Cc1cc2c(s1)c1cnn(Cc3ccccc3)c(=O)c1n2C	none (no result: GAA glycogen, GAA inhib, GALK inhibitor, PKM2 act, GAA spleen mod) | HeLa tox inactive
Cc1ccc(CSc2nc3ccsc3c(=O)n2Cc2ccccn2)cc1	none
CCOc1cc(CNc2ccc(N3CCOCC3)cc2)cc(Br)c1OCC	none (no result: GALK inhibitor)
Cc1cc2c(s1)c1cnn(Cc3ccc(F)cc3F)c(=O)c1n2C	none (no result: GAA glycogen, GAA inhib, GALK inhibitor, PKM2 act, GAA spleen mod) | HeLa tox inactive
Cc1nnc(N2CCN(c3ccccc3F)CC2)c2c1nnn2Cc1ccccc1Cl	none (no result: GAA inhib, GALK inhibitor, PKM2 act, GAA spleen mod)
CCOc1ccc(-c2cc3nc(C4CCN(C(=O)OC(C)(C)C)CC4)c(C(=O)Nc4ccc(C)cc4Cl)cn3n2)cc1	none (no result: GAA inhib, GALK inhibitor, PKM2 act, GAA spleen mod)
Nc1nc2ccc(S(=O)(=O)c3ccc4nc(N)sc4c3)cc2s1	GAA inhib inconclusive, PKM2 act 14µM | HeLa tox inactive
Cc1ccc2oc(C(=O)N(C)Cc3ccc(C)o3)c(C)c2c1	PKM2 act 6.3µM (no result: GAA glycogen, GAA inhib, GAA spleen mod) | HeLa tox inactive
Cc1cccc(CN2CCN(c3nc4nonc4nc3NC3CC3)CC2=O)c1	PKM2 act 3.5µM (no result: GAA inhib) | HeLa tox inactive
CC(=O)Nc1ccc(N/C=C/C(=O)c2ccco2)cc1	none
Cc1cc2c(s1)c1cnn(Cc3ccc(S(C)(=O)=O)cc3)c(=O)c1n2C	none (no result: GAA glycogen, GAA inhib, GALK inhibitor, PKM2 act, GAA spleen mod) | HeLa tox inactive
O=C(CN1C(=O)N/C(=C\c2cccn2-c2cccc(C(=O)O)c2)C1=O)Nc1ccccc1F	none (no result: GAA glycogen, GAA inhib, GALK inhibitor, PKM2 act, GAA spleen mod) | HeLa tox inactive
CCOC(=O)C1CCCN(C(=O)Cn2nc(CC)n3c(cc4occc43)c2=O)C1 (centres undefined)	none (no result: GAA inhib, GALK inhibitor, PKM2 act, GAA spleen mod)
CCOc1ccc(C(=O)N2CCC(c3nc4ccccc4o3)CC2)cc1	none (no result: GAA inhib, GALK inhibitor, PKM2 act, GAA spleen mod)
CC(=O)c1ccc(-c2cccc(C3C4C=CCCC4(C)C(=O)N3Cc3ccccc3)c2)cc1 (centres undefined)	none (no result: GAA glycogen, GAA inhib, GALK inhibitor, PKM2 act)
Cn1c(SCCCC(=O)c2ccc(F)cc2)nnc1-c1ccncc1	none
CCOc1ccc(CNc2ccc(CNc3ncn[nH]3)cc2)cc1	none
Cc1cc2c(s1)c1cnn(Cc3ccc(F)cc3)c(=O)c1n2C	none (no result: GAA glycogen, GAA inhib, GALK inhibitor, PKM2 act, GAA spleen mod) | HeLa tox inactive
Fc1ccccc1Cn1nnc2c(-n3ccnc3)ncnc21	PKM2 act 1.1µM | HeLa tox inactive
Cc1ccc(Cn2ncc3c4sc(C)cc4n(C)c3c2=O)cc1	none (no result: GAA glycogen, GAA inhib, GALK inhibitor, PKM2 act, GAA spleen mod) | HeLa tox inactive
Cc1cc2c(s1)c1cnn(-c3ccccc3)c(=O)c1n2C	none (no result: GAA glycogen, GAA inhib, GALK inhibitor, PKM2 act, GAA spleen mod) | HeLa tox inactive

From PubChem BioAssay
